Common to all, as to experiment: DAPPL (digital affinity profiling via proximity ligation, sequencing); 10 mM Tris-HCl pH 7.5, 50 mM NaCl, 1 mM DTT, 4% glycerol, room temperature, 30 min; GST-TFs on glutathione beads, 16-mer random dsDNA library, 0.1% formaldehyde crosslink after washing; high values mean tight binding
Conditions in all cases: protein: recombinant; tags: N-terminal GST; dsDNA, one strand shown

One test deals with T1, FLI1 (Homo sapiens, UniProt Q01543 1-452).
T1 sequence: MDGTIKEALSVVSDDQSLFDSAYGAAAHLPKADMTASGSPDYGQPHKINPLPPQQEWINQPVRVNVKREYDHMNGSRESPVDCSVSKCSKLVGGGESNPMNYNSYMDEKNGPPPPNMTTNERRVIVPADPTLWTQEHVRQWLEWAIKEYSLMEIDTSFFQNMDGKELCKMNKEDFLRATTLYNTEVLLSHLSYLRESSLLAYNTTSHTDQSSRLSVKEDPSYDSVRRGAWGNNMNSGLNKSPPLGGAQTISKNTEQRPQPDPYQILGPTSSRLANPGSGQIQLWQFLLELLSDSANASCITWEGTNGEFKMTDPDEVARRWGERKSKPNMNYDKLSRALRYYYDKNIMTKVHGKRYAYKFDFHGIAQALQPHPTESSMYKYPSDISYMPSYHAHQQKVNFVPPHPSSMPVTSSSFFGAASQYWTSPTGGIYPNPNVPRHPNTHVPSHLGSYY
The procedure, abridged: (§1)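 Binding signal is given per hexamer as its read frequency for a factor divided by its frequency in the tag-only sample. GST-fused human transcription factors were expressed in yeast, captured on glutathione beads, barcoded with DNA and pooled with that sample, then incubated with 200 nmole of a 16-mer random double-stranded DNA library in Tris/NaCl/DTT/glycerol buffer for 30 min at room temperature. The pools were then washed, crosslinked, proximity-ligated, amplified by PCR and sequenced on an Illumina NextSeq500.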

A further test has as its target T2, ELK1 (Homo sapiens, UniProt P19419 1-428).
T2 sequence: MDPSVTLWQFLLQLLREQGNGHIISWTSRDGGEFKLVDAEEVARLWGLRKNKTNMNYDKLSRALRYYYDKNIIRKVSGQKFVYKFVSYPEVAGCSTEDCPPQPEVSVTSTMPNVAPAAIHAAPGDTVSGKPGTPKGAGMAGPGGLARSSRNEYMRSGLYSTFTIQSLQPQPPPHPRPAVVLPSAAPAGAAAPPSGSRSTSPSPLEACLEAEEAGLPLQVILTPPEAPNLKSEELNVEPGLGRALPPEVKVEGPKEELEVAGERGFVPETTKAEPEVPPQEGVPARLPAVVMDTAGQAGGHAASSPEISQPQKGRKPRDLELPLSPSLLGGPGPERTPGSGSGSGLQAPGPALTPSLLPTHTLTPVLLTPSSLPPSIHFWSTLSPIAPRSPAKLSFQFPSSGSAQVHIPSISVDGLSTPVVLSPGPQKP
An outline of the steps:
as §1

The next test has as its target T3, GABPA (Homo sapiens, UniProt Q06546 1-454).
T3 sequence: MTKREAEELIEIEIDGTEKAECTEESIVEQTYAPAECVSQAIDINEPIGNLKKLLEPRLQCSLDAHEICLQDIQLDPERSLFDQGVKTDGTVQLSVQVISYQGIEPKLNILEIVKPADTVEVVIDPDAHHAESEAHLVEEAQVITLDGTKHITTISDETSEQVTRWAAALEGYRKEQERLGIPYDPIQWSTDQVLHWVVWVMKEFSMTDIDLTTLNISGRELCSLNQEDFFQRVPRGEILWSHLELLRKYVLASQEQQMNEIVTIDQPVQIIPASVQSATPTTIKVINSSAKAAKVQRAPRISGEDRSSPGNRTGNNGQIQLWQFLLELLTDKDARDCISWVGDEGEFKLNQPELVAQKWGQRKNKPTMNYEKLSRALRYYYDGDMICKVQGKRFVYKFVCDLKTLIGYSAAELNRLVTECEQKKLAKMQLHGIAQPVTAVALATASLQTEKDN
The procedure, abridged:
as §1

A further test addresses T4, ERG (Homo sapiens, UniProt P11308 1-479).
T4 sequence: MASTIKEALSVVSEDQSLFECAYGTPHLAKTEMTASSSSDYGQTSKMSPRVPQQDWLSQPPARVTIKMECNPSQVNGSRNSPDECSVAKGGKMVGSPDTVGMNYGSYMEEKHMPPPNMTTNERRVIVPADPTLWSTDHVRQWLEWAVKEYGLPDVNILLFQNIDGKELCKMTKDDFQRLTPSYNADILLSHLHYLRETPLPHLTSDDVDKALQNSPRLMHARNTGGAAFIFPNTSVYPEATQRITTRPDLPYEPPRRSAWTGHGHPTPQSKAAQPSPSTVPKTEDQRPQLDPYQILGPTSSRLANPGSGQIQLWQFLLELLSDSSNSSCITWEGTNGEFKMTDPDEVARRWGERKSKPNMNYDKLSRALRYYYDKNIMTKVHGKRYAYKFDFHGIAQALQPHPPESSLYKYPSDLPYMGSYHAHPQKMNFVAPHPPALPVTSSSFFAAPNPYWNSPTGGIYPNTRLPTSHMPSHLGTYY
The procedure, abridged: as §1

A further test has as its target ELF1 (Homo sapiens, UniProt P32519 1-619). An outline of the steps:
as §1

The target in another test is T5, EHF (Homo sapiens, UniProt Q9NZC4 1-300).
T5 sequence: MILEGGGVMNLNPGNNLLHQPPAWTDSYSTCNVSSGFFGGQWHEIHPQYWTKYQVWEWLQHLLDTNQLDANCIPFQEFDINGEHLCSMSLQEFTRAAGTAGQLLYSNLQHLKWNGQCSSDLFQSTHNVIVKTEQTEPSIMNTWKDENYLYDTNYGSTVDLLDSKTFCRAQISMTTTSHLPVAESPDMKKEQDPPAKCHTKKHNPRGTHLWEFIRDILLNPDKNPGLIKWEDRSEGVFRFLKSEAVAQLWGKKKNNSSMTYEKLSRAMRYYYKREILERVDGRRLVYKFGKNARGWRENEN
An outline of the steps:
as §1

For another test, the target named is SPI1 (Homo sapiens, UniProt P17947 1-270). An outline of the steps:
as §1

The next test deals with SPIB (Homo sapiens, UniProt Q01892 1-262). The procedure, abridged: as §1
SPIB, sequence (Q01892 whole entry): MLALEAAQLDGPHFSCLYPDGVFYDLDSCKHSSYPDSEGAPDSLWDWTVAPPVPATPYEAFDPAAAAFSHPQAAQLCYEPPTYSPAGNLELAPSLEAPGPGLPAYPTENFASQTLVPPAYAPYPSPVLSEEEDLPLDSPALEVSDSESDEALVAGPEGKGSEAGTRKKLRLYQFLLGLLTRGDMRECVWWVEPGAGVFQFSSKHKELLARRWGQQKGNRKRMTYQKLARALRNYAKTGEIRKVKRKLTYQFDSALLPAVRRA
In a further test the target is T6, ELK3 (Homo sapiens, UniProt P41970 1-407).
T6 sequence: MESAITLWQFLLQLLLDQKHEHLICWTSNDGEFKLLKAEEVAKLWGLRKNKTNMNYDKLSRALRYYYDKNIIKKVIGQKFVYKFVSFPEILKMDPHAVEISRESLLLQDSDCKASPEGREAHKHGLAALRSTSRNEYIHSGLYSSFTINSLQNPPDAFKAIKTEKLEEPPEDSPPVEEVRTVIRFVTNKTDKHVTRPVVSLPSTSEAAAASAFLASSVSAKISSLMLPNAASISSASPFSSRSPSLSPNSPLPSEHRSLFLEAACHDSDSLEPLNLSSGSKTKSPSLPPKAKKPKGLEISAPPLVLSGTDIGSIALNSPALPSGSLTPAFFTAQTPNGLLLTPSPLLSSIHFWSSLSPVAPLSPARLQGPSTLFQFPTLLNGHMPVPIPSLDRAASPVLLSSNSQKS
An outline of the steps: as §1

ELF1, sequence (P32519 whole entry): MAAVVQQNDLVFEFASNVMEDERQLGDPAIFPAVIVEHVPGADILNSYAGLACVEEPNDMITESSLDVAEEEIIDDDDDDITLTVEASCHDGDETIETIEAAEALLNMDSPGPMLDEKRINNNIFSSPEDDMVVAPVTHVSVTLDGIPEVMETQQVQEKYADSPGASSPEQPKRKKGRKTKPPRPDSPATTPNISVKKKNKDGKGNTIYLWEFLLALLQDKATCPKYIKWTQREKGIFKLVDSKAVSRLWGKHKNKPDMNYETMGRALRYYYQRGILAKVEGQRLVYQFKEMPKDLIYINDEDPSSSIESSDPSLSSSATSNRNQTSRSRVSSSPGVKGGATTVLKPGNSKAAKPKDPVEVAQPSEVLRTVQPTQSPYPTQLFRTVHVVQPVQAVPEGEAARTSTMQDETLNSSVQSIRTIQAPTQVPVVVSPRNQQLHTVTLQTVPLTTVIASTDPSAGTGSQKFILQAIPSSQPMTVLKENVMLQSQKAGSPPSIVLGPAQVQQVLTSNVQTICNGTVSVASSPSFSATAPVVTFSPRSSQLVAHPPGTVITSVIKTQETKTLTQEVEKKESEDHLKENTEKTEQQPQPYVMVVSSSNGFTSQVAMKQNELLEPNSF

Turning to ACATTT, the binding signal in the test with FLI1 is 1.63 fold enrichment (6-mer frequency, TF over GST control); with ELK1 it was 1.48 fold enrichment (6-mer frequency, TF over GST control); with GABPA it was 1.43 fold enrichment (6-mer frequency, TF over GST control); in the test with ERG, 1.56 fold enrichment (6-mer frequency, TF over GST control); with ELF1, 1.46 fold enrichment (6-mer frequency, TF over GST control); with EHF, 1.49 fold enrichment (6-mer frequency, TF over GST control). Moreover, the binding signal with SPI1 is 1.41 fold enrichment (6-mer frequency, TF over GST control); with SPIB, 1.53 fold enrichment (6-mer frequency, TF over GST control); with ELK3, 1.36 fold enrichment (6-mer frequency, TF over GST control).
As for GACTCC, the binding signal with FLI1 was 1.35 fold enrichment (6-mer frequency, TF over GST control); in the test with ELK1, 1.23 fold enrichment (6-mer frequency, TF over GST control); with GABPA it was 1.29 fold enrichment (6-mer frequency, TF over GST control); with ERG, 1.3 fold enrichment (6-mer frequency, TF over GST control); with ELF1, 1.35 fold enrichment (6-mer frequency, TF over GST control); with EHF it was 1.37 fold enrichment (6-mer frequency, TF over GST control). Moreover, the binding signal was 1.35 fold enrichment (6-mer frequency, TF over GST control) with SPI1; 1.38 fold enrichment (6-mer frequency, TF over GST control) in the test with SPIB; 1.25 fold enrichment (6-mer frequency, TF over GST control) with ELK3.
TACGAA: the binding signal in the test with FLI1 is 1.15 fold enrichment (6-mer frequency, TF over GST control); with ELK1, 1.23 fold enrichment (6-mer frequency, TF over GST control); in the test with GABPA it was 1.3 fold enrichment (6-mer frequency, TF over GST control); with ERG it was 1.23 fold enrichment (6-mer frequency, TF over GST control); with ELF1, 1.28 fold enrichment (6-mer frequency, TF over GST control); with EHF, 1.22 fold enrichment (6-mer frequency, TF over GST control). The binding signal in the test with SPI1 was 1.15 fold enrichment (6-mer frequency, TF over GST control); in the test with SPIB, 1.19 fold enrichment (6-mer frequency, TF over GST control); in the test with ELK3 it was 1.25 fold enrichment (6-mer frequency, TF over GST control).
Regarding CTTTCC, the binding signal with FLI1 is 2.05 fold enrichment (6-mer frequency, TF over GST control); in the test with ELK1, 1.9 fold enrichment (6-mer frequency, TF over GST control); in the test with GABPA, 1.83 fold enrichment (6-mer frequency, TF over GST control); with ERG it was 2.04 fold enrichment (6-mer frequency, TF over GST control); in the test with ELF1, 1.89 fold enrichment (6-mer frequency, TF over GST control); in the test with EHF it was 2.05 fold enrichment (6-mer frequency, TF over GST control). For the same sequence, the binding signal in the test with SPI1 was 1.84 fold enrichment (6-mer frequency, TF over GST control); with SPIB, 2.18 fold enrichment (6-mer frequency, TF over GST control); in the test with ELK3, 2.1 fold enrichment (6-mer frequency, TF over GST control).
As to TCTCTT, the binding signal is 1.52 fold enrichment (6-mer frequency, TF over GST control) with FLI1; 1.34 fold enrichment (6-mer frequency, TF over GST control) with ELK1; 1.45 fold enrichment (6-mer frequency, TF over GST control) with GABPA; 1.27 fold enrichment (6-mer frequency, TF over GST control) with ERG; 1.47 fold enrichment (6-mer frequency, TF over GST control) with ELF1; 1.41 fold enrichment (6-mer frequency, TF over GST control) with EHF. Besides, the binding signal in the test with SPI1 is 1.32 fold enrichment (6-mer frequency, TF over GST control); with SPIB, 1.38 fold enrichment (6-mer frequency, TF over GST control); with ELK3 it was 1.31 fold enrichment (6-mer frequency, TF over GST control).
Regarding CGGCTC, the binding signal with FLI1 was 1.27 fold enrichment (6-mer frequency, TF over GST control); with ELK1 it was 1.29 fold enrichment (6-mer frequency, TF over GST control); with GABPA it was 1.2 fold enrichment (6-mer frequency, TF over GST control); with ERG, 1.33 fold enrichment (6-mer frequency, TF over GST control); with ELF1 it was 1.27 fold enrichment (6-mer frequency, TF over GST control); in the test with EHF it was 1.31 fold enrichment (6-mer frequency, TF over GST control). Also, the binding signal in the test with SPI1 was 1.33 fold enrichment (6-mer frequency, TF over GST control); with SPIB, 1.33 fold enrichment (6-mer frequency, TF over GST control); with ELK3 it was 1.31 fold enrichment (6-mer frequency, TF over GST control).

These data come from article PMC7862700, “An all-to-all approach to the identification of sequence-specific readers for epigenetic DNA modifications on cytosine”.
